{
  "source": "the antibiotic and cytotoxicity screens of Wong et al. (2023)",
  "note": "Hit rate of the full screen: of about 39,000 compounds, about 1,500 (3.8%) were called active. This excerpt belongs to a sample that is enriched for actives.",
  "data": [
    {"system": "HSkMC (human skeletal muscle cells)", "experiment": "cytotoxicity call (relative viability < 0.9)", "details": "10 µM", "values": [
      {"molecule": "Cc1noc(C)c1NC(=O)N(C)C[C@@H]1Oc2ncc(C#Cc3ccccc3)cc2C(=O)N([C@H](C)CO)C[C@@H]1C", "cytotoxicity call": "inactive"},
      {"molecule": "C[C@H](CO)N1C[C@H](C)[C@H](CN(C)Cc2cccc(C(F)(F)F)c2)Oc2ncc(/C=C/c3ccccc3)cc2C1=O", "cytotoxicity call": "active"},
      {"molecule": "C[C@H](CO)N1C[C@H](C)[C@@H](CN(C)Cc2ccc(Oc3ccccc3)cc2)Oc2c(NC(=O)C3CC3)cccc2C1=O", "cytotoxicity call": "inactive"},
      {"molecule": "C[C@@H]1CN([C@H](C)CO)C(=O)c2cc(NC(=O)Nc3cccc4ccccc34)ccc2O[C@H]1CN(C)C(=O)NC1CCCCC1", "cytotoxicity call": "active"},
      {"molecule": "Cc1ccc(S(=O)(=O)Nc2ccc3c(c2)C(=O)N([C@@H](C)CO)C[C@@H](C)[C@H](CN(C)C(=O)Nc2ccc(F)cc2)OCCCC[C@@H](C)O3)cc1", "cytotoxicity call": "inactive"},
      {"molecule": "COc1ccc(C(=O)CO)cc1", "cytotoxicity call": "inactive"},
      {"molecule": "C[C@H]1CN([C@@H](C)CO)C(=O)c2cccc(NC(=O)NC3CCCCC3)c2O[C@@H]1CN(C)Cc1ccc(-c2ccccc2)cc1", "cytotoxicity call": "inactive"},
      {"molecule": "COc1ccc(NC(=O)Nc2ccc3c(c2)C(=O)N([C@H](C)CO)C[C@H](C)[C@@H](CN(C)S(=O)(=O)c2c(C)noc2C)OCCCC[C@@H](C)O3)cc1", "cytotoxicity call": "inactive"},
      {"molecule": "COc1ccc(S(=O)(=O)N2C[C@@H](O)COC[C@@H]3O[C@H](CC(=O)NCCCN4CCOCC4)CC[C@H]32)cc1", "cytotoxicity call": "inactive"},
      {"molecule": "COc1ccc2c3c([nH]c2c1)[C@@H](CO)N(C[C@]13CCN(CC1)Cc1cc(on1)-c1ccccc1)C(=O)Nc1ccc(cc1)F", "cytotoxicity call": "active"},
      {"molecule": "C#CCN([C@H](/C=C/C1CC1)[C@@H](O)Cc1ccccc1)[C@@H](Cc1ccc(-n2cc(CCC(=O)NO)nn2)cc1)C(=O)OC", "cytotoxicity call": "inactive"},
      {"molecule": "COc1ccc(CN(C)C[C@@H]2OCCCC[C@@H](C)Oc3ccc(NC(=O)Nc4cccc5ccccc45)cc3C(=O)N([C@@H](C)CO)C[C@H]2C)cc1", "cytotoxicity call": "active"},
      {"molecule": "Cc1ccc(S(N)(=O)=O)cc1", "cytotoxicity call": "inactive"},
      {"molecule": "C[C@@H]1CN([C@H](C)CO)C(=O)c2cc(NC(=O)Nc3ccc4c(c3)OCO4)ccc2O[C@@H](C)CCCCO[C@H]1CN(C)S(=O)(=O)c1cccs1", "cytotoxicity call": "inactive"},
      {"molecule": "CO[C@@]12[C@@H]3N[C@@H]3CN1C1=C(C(=O)C(N)=C(C)C1=O)[C@@H]2COC(N)=O", "cytotoxicity call": "active"},
      {"molecule": "COc1ccc(CN(C)C[C@H]2Oc3ccc(NC(=O)Nc4cccc5ccccc45)cc3CC(=O)N([C@@H](C)CO)C[C@@H]2C)cc1", "cytotoxicity call": "inactive"},
      {"molecule": "COc1ccc(CN(C)C[C@@H]2Oc3ccc(NC(=O)Nc4ccc(C(F)(F)F)cc4)cc3C(=O)N([C@@H](C)CO)C[C@@H]2C)cc1", "cytotoxicity call": "active"},
      {"molecule": "COc1ccccc1S(=O)(=O)N[C@@H]1CC[C@H](CCNC(=O)C2CC2)O[C@H]1CO", "cytotoxicity call": "inactive"},
      {"molecule": "CC(=O)N1[C@@H](CO)[C@H](c2ccccc2)[C@@H]1CNC(=O)CN1CCOCC1", "cytotoxicity call": "inactive"},
      {"molecule": "CC(C)NC(=O)Nc1ccc2c(c1)C(=O)N([C@@H](C)CO)C[C@@H](C)[C@H](CN(C)S(=O)(=O)c1cn(C)cn1)OCCCC[C@H](C)O2", "cytotoxicity call": "inactive"},
      {"molecule": "Cc1ccccc1S(=O)(=O)N(C)C[C@@H]1Oc2ccc(NC(=O)Nc3ccc(Cl)c(Cl)c3)cc2CC(=O)N([C@@H](C)CO)C[C@@H]1C", "cytotoxicity call": "active"},
      {"molecule": "COc1ccccc1C#Cc1ccc2c(c1)O[C@H](CN(C)Cc1cccnc1)[C@H](C)CN([C@@H](C)CO)S2(=O)=O", "cytotoxicity call": "inactive"},
      {"molecule": "C[C@@H]1CCCCO[C@@H](CN(C)C(=O)Cc2ccccc2)[C@@H](C)CN([C@H](C)CO)C(=O)c2cc(NC(=O)Nc3ccc(C(F)(F)F)cc3)ccc2O1", "cytotoxicity call": "inactive"},
      {"molecule": "Cc1ccc(S(=O)(=O)N(C)C[C@@H]2Oc3ccc(NS(=O)(=O)c4cn(C)cn4)cc3C(=O)N([C@@H](C)CO)C[C@@H]2C)cc1", "cytotoxicity call": "inactive"},
      {"molecule": "COc1ccc(S(=O)(=O)Nc2cccc3c2O[C@H](CN(C)S(C)(=O)=O)[C@H](C)CN([C@@H](C)CO)C3=O)cc1", "cytotoxicity call": "inactive"},
      {"molecule": "C[C@@H]1CN([C@@H](C)CO)C(=O)c2cc(NC(=O)Nc3cccc4ccccc34)ccc2O[C@@H](C)CCCCO[C@H]1CN(C)C", "cytotoxicity call": "inactive"},
      {"molecule": "C[C@H]1CN([C@@H](C)CO)C(=O)c2cccc(NC(=O)Nc3cccc4ccccc34)c2O[C@H]1CN(C)Cc1ccc(Cl)c(Cl)c1", "cytotoxicity call": "inactive"},
      {"molecule": "C[C@@H]1CCCCO[C@@H](CN(C)Cc2ccc3c(c2)OCO3)[C@H](C)CN([C@H](C)CO)C(=O)c2cc(NC(=O)Nc3cccc4ccccc34)ccc2O1", "cytotoxicity call": "active"},
      {"molecule": "C[C@@H]1CN([C@H](C)CO)S(=O)(=O)c2ccc(C#Cc3ccccn3)cc2O[C@H]1CN(C)Cc1ccccc1", "cytotoxicity call": "inactive"},
      {"molecule": "COc1ccc(NC(=O)N(C)C[C@@H]2Oc3ccc(NC(=O)Cn4cnnn4)cc3CC(=O)N([C@H](C)CO)C[C@H]2C)cc1", "cytotoxicity call": "inactive"},
      {"molecule": "O=C(C[C@@H]1CC=CCC[C@@H](Cc2ccc(F)cc2)C(=O)OC[C@H](Cc2c[nH]c3ccccc23)NC1=O)N[C@@H](CO)Cc1ccccc1", "cytotoxicity call": "inactive"},
      {"molecule": "Cn1cnc(S(=O)(=O)N2C[C@@H](O)COC[C@H]3O[C@H](CC(=O)NC4CCC4)CC[C@@H]32)c1", "cytotoxicity call": "inactive"},
      {"molecule": "COCC(=O)Nc1ccc2c(c1)C(=O)N(C)[C@H]1CC[C@@H](CC(=O)NCc3ccccc3Cl)O[C@@H]1CO2", "cytotoxicity call": "inactive"},
      {"molecule": "Cc1cc(C(=O)Nc2cccc3c2O[C@@H](CN(C)S(=O)(=O)c2cn(C)cn2)[C@H](C)CN([C@H](C)CO)C3=O)n(C)n1", "cytotoxicity call": "inactive"},
      {"molecule": "COc1ccc(S(=O)(=O)N(C)C[C@H]2Oc3ccc(NC(=O)CCCN(C)C)cc3CC(=O)N([C@H](C)CO)C[C@@H]2C)cc1", "cytotoxicity call": "inactive"},
      {"molecule": "C[C@H](CO)N1C[C@H](C)[C@H](CN(C)Cc2ccc(C(F)(F)F)cc2)Oc2c(NS(=O)(=O)c3ccc(Cl)cc3)cccc2C1=O", "cytotoxicity call": "active"},
      {"molecule": "COc1ccc(Oc2cc(NCCC(F)(F)F)c3ncc(-c4ccc(C(=O)NC5CC5)c(C)c4)n3n2)c(F)c1F", "cytotoxicity call": "active"},
      {"molecule": "Cc1noc(C)c1NC(=O)N(C)C[C@@H]1Oc2ccc(NC(=O)Cn3cnnn3)cc2CC(=O)N([C@@H](C)CO)C[C@H]1C", "cytotoxicity call": "inactive"},
      {"molecule": "C[C@H]1CCCCO[C@@H](CN(C)C(=O)Nc2ccc3c(c2)OCO3)[C@@H](C)CN([C@@H](C)CO)C(=O)c2cc(NC(=O)c3ccccc3)ccc2O1", "cytotoxicity call": "inactive"},
      {"molecule": "C=CC[C@@H](CC(=O)N(CCO)Cc1ccccc1)C(=O)NC[C@@H](OC(=O)[C@@H](CC=C)Cc1ccc(F)cc1)c1ccccc1", "cytotoxicity call": "inactive"},
      {"molecule": "CCCCCN1CC=C[C@]23O[C@@H]4/C=C/CCC(=O)N(C)[C@H](C)[C@@H](c5ccccc5)OC(=O)[C@@H]4[C@H]2C(=O)N(c2ccccc2Cl)[C@@H]3C1=O", "cytotoxicity call": "inactive"},
      {"molecule": "C[C@@H]1CN([C@H](C)CN(C)C)C(=O)c2cc(NC(=O)Cc3cn(C)c4ccccc34)ccc2O[C@H]1CN(C)S(=O)(=O)c1ccc(Cl)cc1", "cytotoxicity call": "active"},
      {"molecule": "C[C@@H]1CCCCO[C@@H](CN(C)C(=O)Nc2cccc3ccccc23)[C@H](C)CN([C@@H](C)CO)C(=O)c2cc(NC(=O)NC3CCCCC3)ccc2O1", "cytotoxicity call": "inactive"},
      {"molecule": "COc1ccc(NC(=O)N(C)C[C@H]2Oc3ccc(NS(=O)(=O)c4c(C)noc4C)cc3CC(=O)N([C@H](C)CO)C[C@H]2C)cc1", "cytotoxicity call": "inactive"},
      {"molecule": "COc1ccc(NC(=O)Nc2ccc3c(c2)CC(=O)N([C@@H](C)CO)C[C@@H](C)[C@H](CN(C)Cc2ccc(-c4ccccc4)cc2)O3)cc1", "cytotoxicity call": "inactive"},
      {"molecule": "COc1ccc(S(=O)(=O)N(C)C[C@H]2OCCCC[C@H](C)Oc3ccc(NC(=O)Nc4ccc(C(F)(F)F)cc4)cc3C(=O)N([C@@H](C)CO)C[C@@H]2C)cc1", "cytotoxicity call": "inactive"},
      {"molecule": "C[C@@H]1CN([C@H](C)CO)C(=O)Cc2cc(NC(=O)Nc3ccccc3)ccc2O[C@H]1CN(C)Cc1ccc(Cl)c(Cl)c1", "cytotoxicity call": "active"},
      {"molecule": "O=C(C[C@H]1C[C@@H]2c3cc(NC(=O)Nc4ccc(C(F)(F)F)cc4)ccc3O[C@@H]2[C@H](CO)O1)NC1CCCCC1", "cytotoxicity call": "inactive"},
      {"molecule": "C[C@H](CO)N1C[C@H](C)[C@H](CN(C)C(=O)NC2CCCCC2)Oc2ccc(NS(C)(=O)=O)cc2CC1=O", "cytotoxicity call": "inactive"},
      {"molecule": "O=C(C[C@@H]1CC=CC[C@@H](NC(=O)OCC2c3ccccc3-c3ccccc32)C(=O)OC[C@@H](Cc2ccccc2)NC1=O)N[C@@H](CO)Cc1ccccc1", "cytotoxicity call": "inactive"},
      {"molecule": "CCCNC(=O)C[C@@H]1CC[C@H]2[C@H](COc3ccc(NS(=O)(=O)c4ccccc4C)cc3C(=O)N2C)O1", "cytotoxicity call": "inactive"},
      {"molecule": "C[C@H](CO)N1C[C@H](C)[C@H](CN(C)C(=O)Nc2ccc(F)cc2)Oc2ccc(NC(=O)Cn3cnnn3)cc2C1=O", "cytotoxicity call": "inactive"},
      {"molecule": "CC(=O)O[C@H]1C[C@@]2(C)[C@@H](C[C@@H](O)[C@@H]3[C@@]4(C)CC[C@@H](O)[C@@H](C)[C@@H]4CC[C@@]32C)/C1=C(/CCC=C(C)C)C(=O)O", "cytotoxicity call": "inactive"},
      {"molecule": "O=C1C=CC(=O)N1", "cytotoxicity call": "active"},
      {"molecule": "COc1ccccc1CN(C)C[C@@H]1OCc2ccccc2-c2c(n(C)c3ccccc23)C(=O)N([C@H](C)CO)C[C@@H]1C", "cytotoxicity call": "inactive"},
      {"molecule": "C[C@@H]1CN([C@@H](C)CO)C(=O)c2cccc(NC(=O)Nc3ccc4c(c3)OCO4)c2O[C@@H]1CN(C)Cc1ccc(Cl)c(Cl)c1", "cytotoxicity call": "inactive"},
      {"molecule": "C[C@H](CO)N1C[C@H](C)[C@H](CN(C)Cc2ccc(C(=O)Nc3ccccc3N)cc2)Oc2ccc(NC(=O)Nc3ccc(C(F)(F)F)cc3)cc2C1=O", "cytotoxicity call": "active"},
      {"molecule": "C[C@@H]1CN([C@H](C)CO)C(=O)c2cc(NS(=O)(=O)c3ccccc3)ccc2O[C@@H](C)CCCCO[C@H]1CN(C)Cc1ccc(Cl)c(Cl)c1", "cytotoxicity call": "inactive"},
      {"molecule": "COc1ccc(S(=O)(=O)Nc2ccc3c(c2)CC(=O)N([C@@H](C)CO)C[C@@H](C)[C@@H](CN(C)Cc2ccc(Oc4ccccc4)cc2)O3)cc1", "cytotoxicity call": "inactive"},
      {"molecule": "Cc1ccc(S(=O)(=O)Nc2ccc3c(c2)CC(=O)N([C@@H](C)CO)C[C@H](C)[C@H](CN(C)CC2CC2)O3)cc1", "cytotoxicity call": "inactive"},
      {"molecule": "C[C@H](CO)N1C[C@H](C)[C@@H](CN(C)Cc2ccc(Oc3ccccc3)cc2)Oc2ccc(NS(=O)(=O)c3ccc(F)cc3)cc2CC1=O", "cytotoxicity call": "inactive"},
      {"molecule": "C[C@H](CO)N1C[C@H](C)[C@@H](CN(C)C(=O)Nc2ccc(F)cc2)Oc2ccc(NC(=O)Cn3cnnn3)cc2CC1=O", "cytotoxicity call": "inactive"},
      {"molecule": "Cc1ccc(S(=O)(=O)Nc2ccc3c(c2)C(=O)N([C@H](C)CO)C[C@@H](C)[C@@H](CN(C)S(C)(=O)=O)O3)cc1", "cytotoxicity call": "inactive"},
      {"molecule": "Cc1ccc(Oc2nnc(-c3cccs3)c3ccccc23)cc1", "cytotoxicity call": "inactive"}
    ]}
  ]
}
